An excerpt weighted towards active compounds, which were near 2.2% of everything screened.
LGR2 inh = Drosophila LGR2 receptor signaling inhibition | AID 720647 | 380,000 compounds, 0.35% hits | HEK293 LGR2, CRE-luciferase, bursicon-stimulated, 4 h | inhibition, % at 9.99 µM;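 active = drop in luminescence signal, shown as inhibition above about 50% in the replicate tests, limit read from the data, passing the limit was not always enough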;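 also: agonist challenge used bursicon conditioned medium at about half maximal strength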
TROY signal inh = TROY signaling inhibition. AID 1347056. Q293 LMP1-TROYcd NF-kB luciferase reporter, 4 h. inhibition, % at 10 µM. 360,000 compounds, 0.98% hits;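 active = compounds whose plate-normalised and pattern-corrected inhibition of the luciferase reporter signal at the single screening dose is 50% or more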
TWEAK Fn14 block = blocks TWEAK-Fn14 interaction in a reporter cell assay; TWEAK-stimulated Fn14 reporter cells, luciferase luminescence, 8 h; inhibition, % at 10 µM; 360,000 compounds, 2% hits; in the data active = inhibition above about 50%
HSP90 inh = blocks HSP90-mediated luciferase refolding in reticulocyte lysate. Rabbit reticulocyte lysate, luciferase refolding luminescence, 3 h. 290,000 compounds, 0.91% hits. inhibition, % at 5.6 µM;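 active = inhibition above the screen-wide mean plus 3 SD, computed separately per campaign, cut at about 16% in these data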;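 also: 0% = DMSO wells and 100% = 60 µM geldanamycin wells; inhibitors lower the luminescence because luciferase stays unfolded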
The depositor's hits bear a star; ? = inconclusive; nt = no result given.

SMILES	LGR2 inh	TROY signal inh	TWEAK Fn14 block	HSP90 inh
O=C(c1cc2nc(-c3ccco3)cc(C(F)(F)F)n2n1)N1CCN(c2ccccn2)CC1	nt	-1.9	50.7*	1.6
CSc1nc(N)nc(SCC(=O)C23CC4CC(CC(C4)C2)C3)c1C#N	-1.2	54.4*	93.4*	3.4
O=C(COC(=O)c1cc(S(=O)(=O)Nc2ccccc2Cl)ccc1O)Nc1nc2ccccc2s1	18.2	60.1*	-10.9	1.8
Nc1nc(Cl)cc(N2CCC(c3cc(-c4ccc(Cl)cc4)n[nH]3)CC2)n1	28.2	40.3	94.4*	7.2
COc1cc(OC)cc(C(=O)N2CCC(N3CCN(c4ccccc4OC)CC3)CC2)c1	2.0	52.1*	52.9*	-1.4
C=CCC[C@H](Cc1ccc(F)cc1)C(=O)OC[C@@H](Cc1c[nH]c2ccccc12)NC(=O)[C@H](CC=C)CC(=O)N(CCO)Cc1ccccc1	19.0	38.0	88.5*	nt
Cc1ccc(C(=O)c2no[n+]([O-])c2C(=O)c2ccc(C)cc2)cc1	-13.8	-8.8	53.4*	2.3
NC(=O)c1ccc(NC(=O)c2ccc(CN3CCOCC3)cc2)cc1	nt	0.9	-4.0	-0.3
CCCCNc1c(-c2ccc(OC)c(Sc3ccc(OC)cc3)c2)nc2cnccn12	-13.9	-13.5	12.5	nt
O=C(/C=C/Nc1ccccc1F)c1cccs1	79.5*	-13.9	63.6*	-4.5
CC(C)C(=O)Nc1cccc(NC(=O)c2ccc(Cl)cc2Cl)c1	9.3	56.0*	-0.4	-1.7
CC(=O)N1[C@@H]2Cn3c(ccc(C4=CCCC4)c3=O)[C@H]1[C@@H](C(=O)N[C@H](C)c1ccccc1)[C@@H]2CO	-11.8	nt	nt	nt
O=C(NCCCCc1ccccc1)c1cccc(NC(=O)C2CCC2)c1	-5.4	-6.3	101.2*	nt
COC(=O)COc1ccc(S(=O)(=O)Nc2ccc3c(c2)OCCO3)cc1C	9.2	55.6*	55.7*	-0.3
FC(F)(F)c1cccc(-c2nc3nc(Cl)c(Cl)nc3[nH]2)c1	15.9	34.5	63.6*	3.5
COc1cc(-c2ccc3sc(-c4ccsc4)c(C#CCO)c3c2)cc(OC)c1OC	14.5	42.2	60.5*	nt
COc1ccc2c3c([nH]c2c1)[C@H](CO)N(C(=O)C1CCC1)CC31CCN(C(=O)c2ccccn2)CC1	-27.6	nt	nt	nt
Cc1ccc([C@H]2C(C(=O)O)=CC[C@@H](c3ccc(Cl)c(Cl)c3)N2S(=O)(=O)c2ccc(C)cc2)cc1	-6.9	57.3*	9.9	nt
COc1ccc2nc(SCC(=O)Nc3ccc4c(c3)OCCO4)[nH]c2c1	-8.5	69.3*	89.1*	12.2
COc1cc(NC(=O)C2=C(N3CCOCC3)/C(=C\c3ccc(Cl)cc3Cl)CC2)cc(OC)c1OC	-8.2	34.4	51.6*	10.6
COc1cc2nc(CN(C)Cc3ccc(Cl)cc3)[nH]c(=O)c2cc1OC	-6.7	-17.1	20.0	2.3
Cc1ccc(/C=N/Nc2ccc3ccccc3n2)o1	?	24.4	85.9*	13.5
CCOc1ncccc1C(=O)NNC(=O)c1cccc(S(=O)(=O)N2CCOCC2)c1	9.0	11.5	97.4*	nt
C[C@@H]1CN([C@@H](C)CO)C(=O)c2cc(NS(=O)(=O)c3cccs3)ccc2O[C@@H]1CN(C)S(C)(=O)=O	16.3	nt	nt	nt
N#Cc1ccc(C(=O)Nc2nnc(-c3cccs3)o2)cc1	-54.3	-26.3	13.4	0.6
SMILES	LGR2 inh	TROY signal inh	TWEAK Fn14 block	HSP90 inh
O=C(Nc1nc(-c2ccc(Oc3ccccc3)cc2)cs1)C1=COCCO1	7.7	33.5	61.7*	2.4
CCOC(=O)c1cc2c(=O)n3ccccc3nc2n(C(C)C)c1=NC(=O)c1c(-c2c(F)cccc2Cl)noc1C	-9.5	-8.6	56.7*	-1.1
COc1ccc(CNC(=O)C[C@@H]2CC[C@@H](NC(=O)c3cccc(F)c3)[C@@H](CO)O2)cc1	7.8	nt	nt	nt
O=[N+]([O-])c1ccc(-n2nnnc2-c2ccccc2)cc1	17.1	3.8	8.8	-1.2
CC(=C1SC(=S)NC1=O)c1ccccc1	-6.6	-20.1	-8.5	nt
O=C(C[C@@H]1CC[C@H]2[C@@H](COC[C@H](O)CN2CCC(F)(F)F)O1)NCC1CCCCC1	15.3	nt	nt	nt
C=C1C(=O)OC2C=C(CO)C3OC3C3OC3(C)CC(OC(=O)/C(=C/C)COC(C)=O)C12 (stereo not given)	21.3	2.9	83.1*	nt
CCc1ccc(OCC(=O)NC(NC(=S)Nc2ccc(Cl)cc2)C(Cl)(Cl)Cl)cc1 (stereo not given)	26.8	46.2	72.0*	-4.1
C[C@@H]1CN([C@@H](C)CO)C(=O)c2cc(NC(=O)NC3CCCCC3)ccc2O[C@H]1CN(C)Cc1ccncc1	8.2	nt	nt	nt
O=C(CCCl)Nc1nc2c(s1)CCc1ccccc1-2	8.3	-20.8	2.7	-2.0
Cc1nc2c(-c3ccccc3)c(C)nn2c(N)c1-c1ccccc1	nt	10.2	-18.3	-0.9
C=C(C(=O)c1ccccc1)C(NC(C)(C)C)c1ccccc1 (stereo not given)	101.1*	18.8	96.4*	nt
COc1ccc2nc(Sc3c([N+](=O)[O-])nc(C)n3Cc3ccccc3)[nH]c2c1	nt	nt	nt	1.1
CC(C)c1nnc(NC(=O)CCc2ccccc2)s1	-24.0	-26.1	-4.8	5.1
CC(/C=N\N1CCN(c2ccc(Cl)cc2)CC1)=C\c1ccccc1	-1.4	62.4*	-6.1	-1.7
O=C(NC1CCCCC1)C1CCCN1S(=O)(=O)c1ccc(F)cc1 (stereo not given)	-4.3	78.0*	15.9	-0.9
O=S(=O)(N[C@H]1CC[C@@H](CCn2cc(-c3cccnc3)nn2)O[C@H]1CO)c1ccccc1	9.5	nt	nt	nt
COc1cc2c(cc1OC)CN1CCc3cc(OC)c(OC)cc3C1C2 (stereo not given)	-1.0	-8.5	-10.3	nt
CC1=CCC2([N+](=O)[O-])CN(CC(=O)O)CC1([N+](=O)[O-])C2 (stereo not given)	3.1	-5.8	-16.1	-3.2
O=C(CCCN1C(=O)/C(=C/c2cccs2)SC1=S)NNC(=O)c1ccncc1	8.8	-24.9	5.1	1.9
Cc1cc(CSc2ccccc2)ccc1NC(=O)c1ccc(CN2CCOCC2)cc1	5.8	24.1	51.6*	-3.4
Cc1ccc(OCC(=O)NCCNC(=O)c2ccco2)cc1C	-2.7	-4.0	52.0*	-2.6
Nn1c(-c2ccc(F)cc2)nc2ccccc2c1=O	5.1	-1.5	24.7	1.4
Cc1ccc(C)c(NC(=O)CCC(=O)N/N=C/c2ccc[nH]2)c1	8.5	-38.8	-2.3	1.9
O=C1COc2cc(S(=O)(=O)CCC(=O)N3CCCCC3)c(Cl)cc2N1	7.6	3.0	98.0*	-3.1
COc1ccc2c3c(n(C)c2c1)[C@@H](CO)N(Cc1ccncc1)CC31CN(C(=O)Cc2ccncc2)C1	1.5	nt	nt	nt
CC(=O)Oc1ccc(C(=O)NCCc2ccccc2)cc1	14.7	17.5	59.6*	15.9
Cc1ccc(Cc2c(C3CCCCC3)nc3c(C)cc(Br)cn23)cc1	-28.7	-18.6	57.3*	nt
C[C@H]1CN([C@@H](C)CO)C(=O)c2cc(Br)cnc2O[C@@H]1CN(C)Cc1ccccn1	-11.4	nt	nt	nt

Assay outcomes: PubChem, several laboratories
